# Test results from PubChem BioAssay AID977622 (Broad Institute, 2014).
# In all, about 1,900 compounds went through this assay and fewer than 10 were called active. About 39% were inconclusive and are not listed.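 The calls were made as follows: active = Green signal of the normal strain falls at least twice as much as red signal of the resistant mutant, with overall culture growth loss under a set limit; inconclusive = no clear call, values can overlap the other calls; inactive = the rest.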 The list is a sample of the results.
# What was measured:
# [1] = wild-type E. coli growth inhibition versus h38 humanized strain – h38 mutant RFP, wild-type GFP, cherry-pick, dose response (AID 977622); conditions: activity change: E. coli mixed culture, total growth OD600 at 50 uM, at 50 µM
# [2] = system: E. coli h38 humanized mutant ribosome RFP fluorescence, mixed culture, 24 h; test: as above; conditions: h38 mutant RFP at 50 uM; at 50 µM
SMILES,activity change [1],outcome [1],activity change [2]
CCc1ccc(CN2CCCC(CNS(=O)(=O)c3ccc(OC)cc3)C2)cc1 (stereo unspecified),-13.3%,inactive,9.56%
COc1ccc(OC)c(NC(=O)COc2ccc(S(=O)(=O)NC(C)C)cc2)c1,-14.2%,inactive,
O=C1CCCc2ccccc2N1Cc1ccccc1,-14.6%,inactive,
Cc1cccc(CN2C(=O)c3ccccc3Sc3ccc(C(=O)O)cc32)c1,-13.7%,inactive,
Cc1noc(C)c1NC(=O)Nc1ccc2c(c1)C(=O)N([C@@H](C)CO)C[C@@H](C)[C@H](CN(C)C(=O)Nc1ccc3c(c1)OCO3)OCCCC[C@@H](C)O2,-13.2%,inactive,26.4%
C=CCn1c(C)cc(C(=O)CSc2nnc(C3CC3)n2C2CC2)c1C,-20.6%,inactive,-37.4%
CN(C)S(=O)(=O)N1CCN(c2ccccc2Cl)CC1,-14.9%,inactive,-15.7%
O=C(c1ccc(-n2cccn2)cc1)N1CCc2ccccc2C1,-28.7%,inactive,-27.7%
Cc1onc(-c2ccccc2Cl)c1C(=O)Nc1ccc(Cl)cn1,-9.88%,inactive,
COc1cc(C#N)ccc1OCC(=O)Nc1cccc(S(=O)(=O)N2CCCC2)c1,-1.82%,inactive,-20.8%
COc1ccc(C2CC(=O)Oc3cc(C)cc(C)c32)cc1 (stereo unspecified),-0.711%,inactive,12.7%
O=C(Nc1cc(S(=O)(=O)N2CCOCC2)ccc1N1CCOCC1)c1ccc([N+](=O)[O-])s1,-3.16%,inactive,13.2%
COc1ccccc1Cc1c(-c2ccc(F)cc2)nc2ccc(Br)cn12,-10.3%,inactive,
CN(C)CCNc1ncnc2c1sc1nc(N3CCCC3)c3c(c12)CC(C)(C)OC3,-21.5%,inactive,-11.2%
Cc1ccccc1NC(=O)c1ccccc1N(C)S(=O)(=O)c1ccccc1,-14.8%,inactive,-11.7%
O=C1OC[C@@H]2CCCN2C(=O)[C@@H](CC(=O)N(CCO)Cc2ccccc2)C/C=C\C[C@H]1Cc1ccc(F)cc1,-20.1%,inactive,-35.1%
COc1cccc(CN(C)Cc2nc(Cc3ccccc3Cl)no2)c1,-26.5%,inactive,24.2%
CC(CCc1ccccc1)NC(=O)CCC1CCCC1 (stereo unspecified),-8.51%,inactive,4.55%
CCNC(=O)C1(C)CCCN(Cc2cccc3ccccc23)C1 (stereo unspecified),1.55%,inactive,69.8%
CCS(=O)(=O)N1CCN(c2ccnc3cc(Cl)ccc23)CC1,-3.73%,inactive,61.1%
Cc1ccc(-n2cc(CNCCN3CCOC3=O)c(-c3ccc(F)cc3)n2)cc1,-3.42%,inactive,31.2%
Cc1cc(C)cc(NS(=O)(=O)c2cc(C(=O)NCc3ccccn3)ccc2Cl)c1,-24.9%,inactive,-5.16%
CCn1c(COc2cccc(OC)c2)nnc1SCC(=O)Nc1cc(OC)ccc1OC,-38.2%,inactive,-20.2%
C[C@@H]1CN([C@@H](C)CO)S(=O)(=O)c2ccc(Br)cc2O[C@H]1CN(C)C(=O)c1ccccc1,-2.07%,inactive,

SMILES,activity change [1],outcome [1],activity change [2]
C[C@@H]1CCCCO[C@H](CN(C)C)[C@@H](C)CN([C@H](C)CO)C(=O)c2cc(NC(=O)Nc3cccc4ccccc34)ccc2O1,8.4%,inactive,44.4%
O=C(C[n+]1cc(-c2ccc(F)cc2)n2c1CCC2)c1cccs1,2.39%,inactive,21.5%
C[C@H](CO)N1C[C@H](C)[C@H](CN(C)C(=O)Nc2ccc3c(c2)OCO3)Oc2c(NC(=O)Nc3ccccc3)cccc2C1=O,-5.63%,inactive,44%
Cc1ccc2oc(=O)n(CCCOc3ccccc3C)c2c1,-15.8%,inactive,-0.57%
COc1ccc(CN2CCC3CC2c2cc(Cl)ccc23)cc1 (stereo unspecified),-30.7%,inactive,-4.61%
NS(=O)(=O)c1cc(C(=O)OCC(=O)Nc2ccccc2[N+](=O)[O-])ccc1Cl,-8.81%,inactive,1.48%
CC(=O)Oc1ccc(N(c2ccccc2)S(=O)(=O)c2ccc(C)cc2)cc1,-32.3%,inactive,
COc1ccc(NC(=O)Nc2cccc3c2O[C@H](CN(C)S(=O)(=O)c2ccc(Cl)cc2)[C@@H](C)CN([C@@H](C)CO)C3=O)cc1,-2.69%,inactive,-5.12%
O=C(O)c1ccccc1Nc1cc(Cl)c2nonc2c1[N+](=O)[O-],-25.7%,inactive,
C[C@@H]1CCCCO[C@H](CN(C)C)[C@H](C)CN([C@@H](C)CO)C(=O)c2cc(NC(=O)Nc3cccc4ccccc34)ccc2O1,4.86%,inactive,1.63%
COc1ccc(C#Cc2ccc([C@@H]3[C@@H](CO)N4CCCCN(C(=O)Nc5ccc(F)cc5)C[C@H]34)cc2)cc1,-49.7%,inactive,97.4%
Cc1cccc(Oc2ccc(NC(=O)c3ccccc3C(=O)O)cc2)c1,-16.2%,inactive,
CCOCC(=O)Nc1c(C(=O)Nc2ccc3c(c2)OCCO3)oc2ccccc12,-44.7%,inactive,4.56%
COc1cc2c(c(OC)c1OC)C(c1ccc3c(c1)OCO3)CC(=O)O2 (stereo unspecified),-14.3%,inactive,37.2%
CCC(C)c1ccccc1NC(=O)c1cccc(-n2cnnn2)c1 (stereo unspecified),-13.9%,inactive,-4.87%
CN(C)CCCN(C(=O)CCOc1ccccc1)c1nc2c(F)cccc2s1,-10.6%,inactive,-7.27%
CC(NC(=O)c1ccc(CS(=O)(=O)c2ccc(Cl)cc2)o1)c1ccc2c(c1)OCCO2 (stereo unspecified),-24.9%,inactive,17.5%
NS(=O)(=O)c1ccc(NC(=O)c2cc(Cl)sc2Cl)cc1,0.867%,inactive,13.3%
CC(C)(CC(=O)O)CC(=O)NCc1c(Cl)cccc1Sc1ccc(Cl)cc1,-12.9%,inactive,
C[C@H]1CN([C@@H](C)CO)C(=O)c2c(c3ccccc3n2C)-c2ccccc2CO[C@@H]1CN(C)Cc1ccncc1,-20.6%,inactive,-32.1%
CCCCc1n(CC(=O)c2ccc(Cl)cc2)c2ccccc2[n+]1C,-11.8%,inactive,5.85%
Cc1noc(C)c1NC(=O)Nc1ccc2c(c1)C(=O)N([C@H](C)CO)C[C@H](C)[C@H](CN(C)C(=O)Nc1ccc3c(c1)OCO3)OCCCC[C@H](C)O2,-22%,inactive,-9.02%
Cc1cccc(-c2ccc([C@H]3[C@@H](CO)N4CCCCN(S(=O)(=O)c5ccccc5C)C[C@@H]34)cc2)c1,-22.4%,inactive,18.9%
